Consider 34 sequences from paper PMC9838217, “Structure of SALL4 zinc finger domain reveals link between AT-rich DNA binding and Okihiro syndrome”.

Residue numbers refer to the chain shown, from its start.

One test addresses T1, SALL4 ZFC4 R900W (HT-SELEX) (Mus musculus, UniProt Q8BX22 870-940, R900W).
T1 sequence: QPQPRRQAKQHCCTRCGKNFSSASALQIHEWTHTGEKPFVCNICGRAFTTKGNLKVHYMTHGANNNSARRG
In words: HT-SELEX; high values mean tight binding. The note with it: protein: recombinant; vector His6-GST; dsDNA, one strand shown. Put shortly: (§1)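 DNA from a random library (1.5 µg in the first cycle, 200 ng afterwards) was incubated with purified recombinant mouse SALL4 zinc finger cluster 4, residues 870–940 (1 µg), for 10 min at room temperature in 100 µl buffer: 10 mM Tris–HCl pH 7.5, 50 mM NaCl, poly(dI-dC), DTT. Bound complexes were pulled down on Ni2+ beads, washed and PCR-amplified, and the selection was repeated for up to 6 cycles in triplicate. MiSeq reads were scanned for 6-mers, and binding signal is each canonical k-mer's read fraction as fold change over the initial random library.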
On to GCATAA, for which the binding signal was found to be 1.11 ± 0.0331 fold-change vs cycle 0.

Take ATGGAG: the binding signal stood at 1.04 ± 0.0611 fold-change vs cycle 0.

For ACGAAA, the binding signal was 1.12 ± 0.0308 fold-change vs cycle 0.

On to ATCCTG, for which the binding signal came out at 1.02 ± 0.0483 fold-change vs cycle 0.

As for ACTGAG, the binding signal stood at 1.01 ± 0.0326 fold-change vs cycle 0.

ATGCAA: the binding signal was 1.18 ± 0.0732 fold-change vs cycle 0.

Turning to GGAAGA, the binding signal is 1.12 ± 0.0339 fold-change vs cycle 0.

As to ATTTGG, the binding signal is 1.09 ± 0.0268 fold-change vs cycle 0.

TAAGAA: the binding signal is 2.2 ± 0.155 fold-change vs cycle 0.

Take AAACCT: the binding signal stood at 1.34 ± 0.0189 fold-change vs cycle 0.

Regarding ACCAAT, the binding signal amounted to 1.33 ± 0.0357 fold-change vs cycle 0.

Consider AAACGA, for which the binding signal came to 1.16 ± 0.0331 fold-change vs cycle 0.

For a further test, the target named is T2, SALL4 ZFC4 G921D (HT-SELEX) (Mus musculus, UniProt Q8BX22 870-940, G921D).
T2 sequence: T1 sequence with W31R, G52D
Put plainly: HT-SELEX; high values mean tight binding. The note with it: protein: recombinant; vector His6-GST; dsDNA, one strand shown. Put shortly:
as §1
Turning to AGGTAA, the binding signal came to 1.45 ± 0.089 fold-change vs cycle 0.

As for AAGGGT, the binding signal is 1.01 ± 0.0322 fold-change vs cycle 0.

Consider AACTGA, for which the binding signal turned out to be 1.35 ± 0.0948 fold-change vs cycle 0.

Regarding GAGGAA, the binding signal was determined as 1.03 ± 0.0774 fold-change vs cycle 0.

GAAAAC: the binding signal stood at 1.19 ± 0.0327 fold-change vs cycle 0.

With ACTTCA, the binding signal stood at 1.4 ± 0.125 fold-change vs cycle 0.

For the sequence ACTAGG, the binding signal came out at 1.01 ± 0.0534 fold-change vs cycle 0.

On to AAGATG, for which the binding signal amounted to 1.39 ± 0.12 fold-change vs cycle 0.

Consider AATCAG, for which the binding signal was 1.32 ± 0.103 fold-change vs cycle 0.

As for ACATGT, the binding signal turned out to be 1.4 ± 0.056 fold-change vs cycle 0.

Turning to AGTCAG, the binding signal came to 0.958 ± 0.0631 fold-change vs cycle 0.

As for CCTATA, the binding signal amounted to 1.35 ± 0.0515 fold-change vs cycle 0.

Consider AACTAG, for which the binding signal came to 1.31 ± 0.0994 fold-change vs cycle 0.

Turning to AGCATA, the binding signal was 1.26 ± 0.0447 fold-change vs cycle 0.

For the sequence GATCAA, the binding signal was 1.36 ± 0.0523 fold-change vs cycle 0.

As for ATGTAG, the binding signal stood at 1.34 ± 0.129 fold-change vs cycle 0.

On to CATGAA, for which the binding signal was found to be 1.36 ± 0.0809 fold-change vs cycle 0.

Consider AAGGAT, for which the binding signal stood at 1.54 ± 0.145 fold-change vs cycle 0.

AAGGTA: the binding signal is 1.42 ± 0.11 fold-change vs cycle 0.

For AATACC, the binding signal worked out at 1.3 ± 0.0234 fold-change vs cycle 0.

With CTCTTC, the binding signal worked out at 1.238 ± 0.012 fold-change vs cycle 0.

On to AATCCT, for which the binding signal stood at 1.47 ± 0.113 fold-change vs cycle 0.

In the case of AAACGA, the binding signal was 1.16 ± 0.0214 fold-change vs cycle 0.
